The compounds below were run on T1, LZK. Conditions: Compound Concentration (nM):1000.
T1 construct: gene MAP3K13
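Also: KINOMEscan scanMAX binding as percent activity remaining versus control; lower means stronger binding.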

Compound | Percent Control
COc1cccc(-n2ncc3c(N/N=C/c4ccncc4)ncnc32)c1 [GW784752X] | 100%
C[C@@H](Oc1cc(-n2cnc3ccc(OC4CCN(C)CC4)cc32)sc1C(N)=O)c1ccccc1Cl [GSK579289A] | 78%
Cl.O=C(Nc1ccc(Oc2ccc3[nH]c(NC(=O)c4ccccc4)nc3c2)cc1)Nc1cc(C(F)(F)F)ccc1F [GW709042A] | 100%
C/C(Nc1ccc(S(N)(=O)=O)cc1)=C1/C(=O)Nc2ccccc21 [GW335962X] | 97%

Each compound was assayed on MAK. Conditions: Compound Concentration (nM):1000.

Compound | Percent Control
Cl.O=S1CCN(Cc2ccc(-c3ccc4ncnc(Nc5ccc(OCc6ccccc6)c(F)c5)c4c3)o2)CC1 [GW576924A] | 100%
COc1ccc2[nH]c3c4[nH]c5ccc(OC)cc5c4c4c(c3c2c1)C(=O)NC4=O [GW296115X] | 82%
COc1cc2ncnc(Nc3ccc4c(cnn4Cc4ccccc4)c3)c2cc1OC.Cl [GW282449A] | 100%
COc1cc(C=NNc2ncnc3c2cnn3-c2ccccc2)ccc1O [GW513184X] | 78%
COc1ccccc1-c1cc(/C=C2\C(=O)Nc3ncc(Br)cc32)cc(Br)c1O [GW442130X] | 100%
CN1CCN(C(=O)c2ccc(NC(=O)Nc3ccc(N(C)c4ccnc(Nc5ccc(CS(C)(=O)=O)cc5)n4)cc3)cc2)CC1.Cl [GW830263A] | 64%
O=C1Nc2ccc(C(=O)c3ccco3)cc2C1=Cc1cc(Cl)c(O)c(Cl)c1 [GW406108X] | 100%
COc1cc(/C=N/Nc2ncnc3[nH]ncc23)ccc1O [GW578748X] | 100%
Cc1cc(O)cc(C)c1/C=C/c1cncc(C(N)=O)c1 [GW435821X] | 100%
CCS(=O)(=O)c1ccc(OC)c(Nc2ncc(-c3cccc(F)c3)o2)c1 [GW621970X] | 100%
Cl.O=C(Nc1ccc(Oc2ccc3[nH]c(NC(=O)c4ccco4)nc3c2)cc1)Nc1cc(C(F)(F)F)ccc1F [GW683134A] | 100%
Nc1ncnc2occ(-c3ccc(NC(=O)Nc4cc(C(F)(F)F)ccc4F)cc3)c12 [GW770249X] | 100%
O=C(Nc1n[nH]c2nc(-c3ccc(O)cc3)c(Br)cc12)C1CC1 [SB-725317] | 39%
CC1=C(C(=O)Nc2ccc3[nH]ncc3c2)C(c2ccc(Cl)c(Cl)c2)CC(=O)N1 (centres unmarked) [GSK299115A] | 100%
NS(=O)(=O)c1ccc(N/N=C2\C(=O)Nc3ccc(Cl)cc32)cc1 [GW280670X] | 100%
CC1=C(C(=O)Nc2ccc3[nH]ncc3c2)C(c2ccc3ccccc3c2)CC(=O)N1 (centres unmarked) [GSK270822A] | 100%
COc1cccc(-c2c[nH]c3c(N/N=C/c4ccncc4)ncnc23)c1 [GW814408X] | 100%
NS(=O)(=O)c1ccc(N/N=C2\C(=O)Nc3ccc(C(=O)NCCc4c[nH]cn4)cc32)cc1 [GW300660X] | 100%
CN(C)CCNC(=O)Nc1ccc(N(C)c2ccnc(Nc3ccc(CS(C)(=O)=O)cc3)n2)cc1.Cl [GW830900A] | 100%
COc1ccc2cc(-c3c(-c4ccncc4)nc(-c4ccc(S(C)(=O)=O)cc4C)n3C)ccc2c1 [SB-633825] | 86%

Compound | Percent Control
NS(=O)(=O)c1ccc(N/N=C2\C(=O)Nc3ccc(-c4cnco4)cc32)cc1 [GW276655] | 100%
CN(C)c1cc2c(Nc3ccc4c(cnn4Cc4ccccc4)c3)ncnc2cn1 [GW282974X] | 98%
COc1ccc2c(-c3ccnc(Nc4cccc(OC(F)(F)F)c4)n3)cnn2n1 [GW810372X] | 100%
Cl.O=C(O[C@H]1CN[C@H](C#Cc2cc3ncnc(Nc4ccc5c(cnn5Cc5ccccc5)c4)c3s2)C1)N1CCOCC1 [GSK200398A] | 100%
CCS(=O)(=O)c1ccc(OC)c(Nc2ncc(-c3cccc(OC)c3)o2)c1 [GW580509X] | 100%
CCc1ccc(Oc2nccc(-c3c(-c4ccc(F)cc4)ncn3C3CCNCC3)n2)cc1 [SB-242719] | 100%
NS(=O)(=O)c1ccc(N/N=C2\C(=O)Nc3ccc(C(=O)NCc4ccncc4)cc32)cc1 [GW300657X] | 100%
COc1ccc(COc2ccc(Cc3cnc(N)nc3N)cc2OC)cc1 [GW632580X] | 89%
NS(=O)(=O)c1ccc(Nc2ncc(-c3ccccc3)o2)cc1 [GW572399X] | 100%
COC(=O)Nc1nc2ccc(Oc3ccc(NC(=O)Nc4cc(C(F)(F)F)ccc4F)cc3)cc2s1.Cl [GW693917A] | 100%
COc1cc(C)c(N(C)C(=O)CN(C)C)cc1Nc1nc(Nc2cccc(F)c2C(N)=O)c2cc[nH]c2n1 [GSK2219385] | 100%
COc1cc(N2CCN(C(C)C)CC2)ccc1Nc1nc(Nc2ccc(F)cc2C(=O)NC[C@@H](O)CO)c2cc[nH]c2n1 [GSK1392956A] | 100%
CC(C)COC(=O)c1ccc2c(c1)/C(=C/Nc1ccc(S(N)(=O)=O)cc1)C(=O)N2 [GW416981X] | 100%
Cl.c1ccc(Cc2nc3ccc(Nc4ncnc5ccccc45)cc3[nH]2)cc1 [GR269666A] | 100%
CCn1c(-c2nonc2N)nc2c(C#CC(C)(C)O)nc(OCCNC)cc21.Cl [GSK949675] | 100%
COc1cc2ncn(-c3cc(O[C@H](C)c4ccccc4Cl)c(C(N)=O)s3)c2cc1OC [GSK237701A] | 100%
COc1cccc(-n2ncc3c(N/N=C/c4ccncc4)ncnc32)c1 [GW784752X] | 100%
C[C@@H](Oc1cc(-n2cnc3ccc(OC4CCN(C)CC4)cc32)sc1C(N)=O)c1ccccc1Cl [GSK579289A] | 100%
Cl.O=C(Nc1ccc(Oc2ccc3[nH]c(NC(=O)c4ccccc4)nc3c2)cc1)Nc1cc(C(F)(F)F)ccc1F [GW709042A] | 100%
C/C(Nc1ccc(S(N)(=O)=O)cc1)=C1/C(=O)Nc2ccccc21 [GW335962X] | 98%
